In the library only some 20% were active in any assay of this set; here they are far more common.
HCMV inh: inhibitors of human cytomegalovirus; HFF cells, HCMV-luciferase reporter, 72 h; hits give low values; activity change, negative = inhibition, % at 57.5 µM; 410,000 tested, 4.5% active; AID 1259415; in the data active means activity change below about -60%; inconclusive means no clear call, values can overlap the other calls; inactive means above about -39%; further: on the % scale 0 is the no-effect control and ±100 the full control effect
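After 16 h attachment at 37C, HFF cells received test compound and HCMV-luciferase (1 PFU/cell); reporter luminescence read 72 h later, data normalized against buffer-only and known inhibitor Salinomycin.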
Cycloheximide cs: counter-screen hit for Shiga toxin inhibitors, cycloheximide. max response, %. 300,000 tested, 12% active. cell reporter, cycloheximide protein synthesis inhibition counterscreen. AID 2314; in the data active means max response mostly above about 13%, no sharp cut-off; inactive means mostly below about 14%; further: read at 38.3 µM for the half of the compounds with a filed dose; 0% is about no effect
Pf growth 96h: P. falciparum growth inhibition at 96 hours; P. falciparum luciferase reporter growth, 96 h; Potency, µM (titrated, usually from 28.7 µM), for inactives: top-dose activity change, negative = inhibition, actives largely listed as inhibitors; 320,000 tested, 6.9% active; further: potency means the concentration at half of the fitted maximal effect; on the % scale 0 is the no-effect control and ±100 the full control effect
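Cell-based qHTS: luciferase-tagged P. falciparum in erythrocytes (2% hematocrit, 0.05% parasitemia final) incubated with compounds for 96 hours, 37 C, 5% CO2; luciferase detection reagent then added and luminescence measured.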
Shiga inhibitor: Shiga toxin inhibition; Vero cells, Shiga toxin protein synthesis inhibition reporter; 290,000 tested, 9.2% active; inhibition, % at 38.7 µM; AID 2315; in the data active means inhibition mostly above about 28%, no sharp cut-off; inactive means mostly below about 43%; further: 0% is about no effect
Pf growth 48h: P. falciparum growth inhibition at 48 hours (one generation); P. falciparum luciferase growth in erythrocytes, 48 h; Potency, µM (series often up to 28.7 µM), for the others: at the top dose activity change, negative = inhibition, most hits filed as inhibitors; 310,000 tested, 5.9% active; further: potency means the concentration at half of the fitted maximal effect; on the % scale 0 is the no-effect control and ±100 the full control effect
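Growth was read as firefly luciferase luminescence after a 48 h, 37 C, 5% CO2 exposure of compounds to reporter-bearing P. falciparum cultures (0.1% parasitemia, 2% hematocrit final) in Albumax-supplemented RPMI 1640.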
* = called active by the depositor; ? = inconclusive; nt = not tested or not shown; + = active, no number; [ ] = dose if it differs, or a comment. Unless noted, the call rests on the fitted dose curve; in most records, active means well fitted inhibition curve with a large enough effect; inconclusive means small, poorly fitted or top-dose-only effect, or another doubt; inactive means no such curve, though single readings can be large or run the other way.

SMILES	HCMV inh	Cycloheximide cs	Pf growth 96h	Shiga inhibitor	Pf growth 48h
N/C(=N\OC(=O)CCCN1C(=O)c2ccccc2C1=O)c1ccc(Br)cc1	70.3	nt	nt	nt	nt
CCCCc1ccc(NC(=O)CSC2=NN3CCCC(=O)N=C3S2)cc1	-38.7	16.6	2.08µM*	21.2	-3.8%
O=C(OCC(=O)N1CCCc2ccccc21)c1cccnc1Cl	22.7	11.3	17.9%	23.6	29.2%
CCc1c(C)c2cc3c(c(C)c2oc1=O)OCN(CCc1ccccc1F)C3	33.7	nt	nt	nt	nt
CCN(C(=O)COC(=O)CCn1c(C)csc1=O)c1c(N)n(Cc2ccccc2)c(=O)[nH]c1=O	6.6	nt	?	nt	-14.2%
O=C(COC(=O)c1ccccc1-c1ccccc1[N+](=O)[O-])c1ccccc1	-1.6	22.3*	?	20.0	?
CCOc1ccccc1NC(=S)N1CCC(c2nc3ccccc3o2)CC1	?	-2.7	?	-7.8	1.0%
CN(C)C(=O)Oc1ccc2c(c1)O/C(=C\c1cccc([N+](=O)[O-])c1)C2=O	19.7	-1.0	13.4%	-5.4	14.5%
Brc1cc2c(cc1CN1CCN(c3ccccc3)CC1)OCCO2	26.7	-2.4	12.5%	6.6	5.9%
Clc1cccc(-c2cc3nc4c(c(N5CCOCC5)n3n2)CCCC4)c1	-20.0	21.9*	nt	46.2	?
O=C(Cc1cccs1)NCc1ccccc1F	29.3	18.3*	nt	52.4*	77.7%
CCCCN(C)C(=O)Cn1c(=O)oc2cc(S(=O)(=O)N3CC(C)CC(C)C3)ccc21 (configuration not stated)	?	1.0	13.1µM*	-10.7	?
COC(=O)[C@@H]1[C@@H]2C[C@H]3c4[nH]c5cc(OC)ccc5c4CCN3C[C@@H]2C[C@H](OC(=O)/C=C\c2cc(OC)c(OC)c(OC)c2)[C@H]1OC	nt	nt	?	nt	5.1µM*
CC(=O)Nc1ccc(NC(=O)Cn2c(CC(=O)N3CCCC3)nc3ccccc32)cc1	-87.6*	-3.4	-3.9%	-12.1	4.0%
C=CCOC(=O)C1=C(C)NC(SCC)=C(C#N)C1c1ccc(Cl)cc1 (configuration not stated)	-29.8	-4.7	10.4µM*	-18.8	?
c1ccc(C2[C@H]3CN(Cc4cccnc4)[C@H](c4ccccc4)C34CC2(c2cccnc2)C4)cc1 (some centres not stated)	-64.6*	-5.3	2.94µM*	-7.4	2.33µM*
O=C(CSc1nc2ccccc2n1CC(=O)N1CCCCC1)N1CCCCC1	4.9	2.8	-12.0%	8.1	-9.2%
Cc1cccc(/C(N)=N/OC(=O)CCCc2ccccc2)c1	46.8	56.9*	-9.6%	66.1*	47.4%
O=C(Nc1ccc2c(c1)OCCO2)c1ccccc1Cl	56.6	nt	nt	nt	nt
CN1CCN(C2=Nc3cc(Cl)ccc3Nc3ccccc32)CC1	?	-2.5	?	-15.3	16.9µM*
CCOC(=O)N1CCN(C(=O)CN(c2cccc(Cl)c2C)S(=O)(=O)c2ccc(C)cc2)CC1	-1.2	nt	nt	nt	nt
O=C(Nc1ccc2c(c1)OCCO2)c1c(F)cccc1F	-17.7	41.1*	nt	74.1*	262.9%
CC1CC(C)CN(C(=O)Cn2c(=O)oc3cc(S(=O)(=O)N4CCCC4)ccc32)C1 (configuration not stated)	-20.8	-3.1	11.7µM*	-5.2	?
CS(=O)(=O)c1ccc([C@H](O)[C@H](CO)NC(=O)C(Cl)Cl)cc1	nt	nt	?	nt	-18.4%[12.8 µM]
CNc1nnc(SCC(=O)c2cc(C)n(C3CC3)c2C)s1	87.3	nt	28.2%	nt	91.7%
SMILES	HCMV inh	Cycloheximide cs	Pf growth 96h	Shiga inhibitor	Pf growth 48h
COc1ccc(CCN2C(=O)c3[nH]nc(-c4ccccc4O)c3C2c2ccc(OC)c(OC)c2)cc1 (configuration not stated)	-16.6	nt	nt	nt	nt
S=C1Nc2ccccc2Sc2ccc(Cl)cc21	-16.7	-1.8	?	0.7	?
OC(COc1ccc(CNCCc2ccc(C(F)(F)F)cc2)cc1)CN1CCCCC1 (configuration not stated)	-80.1*	-3.0	9.6%	-11.2	2.08µM*
Cc1nc(Nc2nc3ccccc3o2)nc(C)c1C	16.1	8.9	6.2%	21.3	346.2%
Cc1nc(CSc2n[nH]c(=O)n2-c2cccc(F)c2)cs1	55.0	-0.7	25.5%	-2.1	-14.5%
O=C(c1ccc(CS(=O)(=O)Cc2ccccc2)cc1)N1CCCCC1	-3.0	1.1	?	-8.7	19.1%
Cc1ccc(-c2nc3ncccn3c2Nc2ccc3c(c2)OCCO3)cc1	42.6	3.2	11.7µM*	-5.3	nt
Cc1nc(N2CCCCC2)c2c(C)c(C(=O)Nc3ccc4c(c3)OCCO4)sc2n1	-61.4*	17.4*	-6.3%	24.5	?
CC(C)C(=O)Nc1ccc([N+](=O)[O-])cc1Br	0.8	-4.9	53.1%	-12.0	3.6%
CC1=CC(=O)Nc2ccccc2S1	73.1	nt	nt	nt	nt
Fc1ccc(NC(=S)NCc2ccccc2Cl)cc1	-70.1*	-2.6	8.1%	9.6	11.9%
CCCCn1c(N)c(N(CC)C(=O)Cc2ccc(S(=O)(=O)N3CCOCC3)s2)c(=O)[nH]c1=O	-31.2	nt	11.4%	nt	1.4%
O=C(Nc1ccc([N+](=O)[O-])cc1O)Nc1ccccc1Br	nt	36.0*	nt	61.0*	nt
CN(C)S(=O)(=O)N(CC(=O)Nc1ccc(S(=O)(=O)N2CCCC2)cc1)c1ccccc1	-1.7	-3.3	-15.4%	-1.3	-27.6%
COc1cc(N(C)C)cc(CN(C)CCc2ccc([N+](=O)[O-])cc2)c1O	nt	7.3	nt	20.5	nt
CC1CCCN(CCOc2ccc3ccccc3c2Br)C1 (configuration not stated)	-82.9*	14.5	?	43.0*	?
O=C(c1ccc(COc2ccc(Cl)cc2)cc1)N1CCCCC1	7.0	23.5*	?	90.5*	34.8%
CN(C)/C=N/c1sc2c(c1C#N)CC(C)(C)NC2(C)C	2.6	0.4	?	-1.4	0.0%
CC(C)Oc1ccc(CNC(=O)Cn2c(=O)c3cccn3c3cccnc32)cc1	45.7	-2.0	14.7µM*	-1.6	17.0%
Cc1csc(SCC(=O)Nc2cc(F)ccc2C)n1	18.5	nt	nt	nt	nt
O=C(CCN1C(=O)c2ccccc2Sc2ncccc21)Nc1ccc(F)cc1F	-22.6	nt	nt	nt	nt

Source: PubChem
